The sample as a whole holds a higher share of hits than the screen did.
Marburg entry inh: Marburg virus entry inhibition | Marburg virus pseudotyped entry inhibition, cell reporter | Potency, µM (top dose mostly 37.8 µM), hits mostly inhibitors | hit rate 1.8% among 300,000; calls by dose curve; tested in HEK293 cells
Cycloheximide cs: counter-screen for Shiga toxin inhibitors: cycloheximide protein synthesis inhibition | max response, % | AID 2314 | cell reporter, cycloheximide protein synthesis inhibition counterscreen | hit rate 12% among 300,000; in the data active means max response mostly above about 13%, no sharp cut-off; inactive means mostly below about 14%; further: read at 38.3 µM for the half of the compounds with a filed dose
AMA1 RON2 block: inhibitors of Plasmodium falciparum AMA1-RON2 interaction; AID 720542; AlphaScreen AMA1-biotinylated RON2 peptide binding; Potency, µM (top dose mostly 58.2 µM), most hits filed as inhibitors; hit rate 0.2% among 360,000; active means well fitted inhibition curve with a large enough effect; inconclusive means small, poorly fitted or top-dose-only effect; inactive means no such curve, though single readings can be large or run the other way; further: nearly all actives have a fitted effect of over 45% in size
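AMA1 (3D7) with his tag at 25 nM final met compounds first, then biotinylated RON2 peptide at 25 nM; detection used donor plus acceptor beads, 10 µg/mL apiece, read by AlphaScreen after 30 min at room temperature.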
LASV entry inh: blocks Lassa virus binding to or entry into cells | Potency, µM (highest dose often 37.9 µM), most hits filed as inhibitors | hit rate 1.2% among 300,000 | Lassa virus pseudotype entry inhibition, cell reporter | AID 540256; calls by dose curve; tested in HEK293 cells; further: nearly all actives have a fitted effect of over 50% in size
Shiga inhibitor: inhibitors of Shiga toxin in Vero cells. Vero cells, Shiga toxin protein synthesis inhibition reporter. hit rate 9.2% among 290,000. inhibition, % at 38.7 µM; in the data active means inhibition mostly above about 28%, no sharp cut-off; inactive means mostly below about 43%
Hits are given with their value; – = inactive; ? = inconclusive; · = no result given; [ ] = another dose, or the depositor's remark.

SMILES	Marburg entry inh	Cycloheximide cs	AMA1 RON2 block	LASV entry inh	Shiga inhibitor
CCOc1ccccc1NC1c2ccccc2C(=O)N1c1ccc(C)cn1 (stereo unspecified)	·	–	–	·	–
C[C@@H](CN1CCN(C)CC1)OC(=O)c1ccc(Cl)cc1Cl	–	·	·	·	·
CCCC(=O)Nc1ccc(N2CCCCC2)cc1	?	25	–	–	110
C[C@H]1N[S+](=O)([O-])c2ccc(Br)cc2O[C@@H]1c1ccccc1	·	·	·	–	·
Fc1ccc(CSc2ccc(-c3ccc4c(c3)OCO4)nn2)cc1	–	10.9	–	–	–
O=C(C[n+]1ccccc1)N/N=C/c1ccc(Cl)cc1	·	·	–	·	·
Cc1cc2oc(=O)cc(CN3CCOCC3)c2c(C)c1Cl	·	–	–	·	–
c1ccc(Sc2ncnc3c2oc2ccccc23)cc1	?	33	–	?	81
CCCN(C(=O)CSc1ccccc1C(=O)O)C1CCS(=O)(=O)C1 (stereo unspecified)	·	·	–	·	·
Cc1cc(S(=O)(=O)N2CCN(c3ncccn3)CC2)ccc1-n1cnnn1	–	–	–	–	–
CCOC(=O)Nc1sc2c(c1C#N)CCC(C)C2 (stereo unspecified)	?	46	–	–	91
COc1ccc(C2CC(c3ccc(C)o3)=NN2C(C)=O)cc1 (stereo unspecified)	?	21	–	–	97
O=c1cc(-c2ccc(O)cc2)oc2ccc(O)cc12	–	55	–	?	54
O=C(c1ccc(-n2cccc2)cc1)N1CCCCC1	–	26	–	–	–
O=C(CSc1ncn(-c2ccccc2)n1)NCc1ccccc1	–	–	–	–	–
O=C1C=C(c2ccccc2)C[C@H](c2cccs2)[C@H]1n1nnc([N+](=O)[O-])n1	2µM	–	–[2.32 µM]	?	–
Cc1c(NC(=O)c2sc3ccccc3c2Cl)cccc1-c1nc2ccccc2o1	·	·	·	–	·
Cc1cc(C)n2nc(C(=O)N/N=C/c3cccc(Cl)c3)nc2n1	–	9.4	–	–	–
CCCCC(C(=O)O)C(C)CC(=O)NNC(=O)c1ccco1 (stereo unspecified)	–	–	–	–	–
CCN1CCN(CCC(=O)Nc2cccc(C)c2)CC1	–	–	–	?	–
O=C(NCC1CCCO1)C1c2ccccc2C(=O)N1C1CCCCCC1 (stereo unspecified)	–	–	–	–	–
C=C1C(=O)O[C@H]2[C@H]1[C@@H](O)CC(=C)[C@@H]1CC(=O)[C@@H](C)[C@H]21	?	32	–	?	36
COc1ccc(NC(=O)c2ccc(NC(=O)COC(=O)c3cnc(C)cn3)cc2)cc1	–	·	–	–	·
CSc1cccc(NC(=O)/C=C/c2cccc(Cl)c2)c1	?	72	–	?	143
CCOC(=O)c1cc(-c2ccccc2)sc1NC(=O)C(C)Sc1nnc(C)s1 (stereo unspecified)	–	10.7	–	–	–
SMILES	Marburg entry inh	Cycloheximide cs	AMA1 RON2 block	LASV entry inh	Shiga inhibitor
COc1ccc(C)cc1NC(=O)CN(Cc1nnc(-c2ccc(Cl)cc2)o1)C1CCCC1	?	13	–	–	–
CCc1cccc(C)c1NC(=O)Cn1cc2c(n1)CCCC2	–	·	·	–	·
COc1cccc(CN(C)C(=O)CNC(=O)c2ccc(-c3ccccc3)cc2)c1OC	?	–	–	?	–
Cc1ccc(CNC(=O)C2CCN(c3ncnc4c3nc3n4CCCCC3)CC2)cc1	·	·	·	–	·
CC(Cc1ccccc1)NC(N)=O (stereo unspecified)	–	–	–	–	–
COc1cc(C=NO)nc(-c2ccccn2)c1	?	·	–	1.3µM	·
O=C(Cc1cnn(-c2ccccc2)c1)c1ccc(O)c(O)c1O	–	17	–	?	–
COC(=O)CC1Oc2ccc(Cl)cc2-n2cc(-c3ccc(C)cc3)nc21 (stereo unspecified)	–	·	·	–	·
C/C(CC(=O)Nc1ccc(Cl)c(Cl)c1)=N\NC(=O)Cc1ccccc1	–	–	–	–	–
CC12CCC3c4ccccc4CCC3(CO1)C2 (stereo unspecified)	·	·	–	·	·
COc1cc(C2=NOC(C(=O)NCc3ccc(F)cc3)C2)cc(OC)c1OC (stereo unspecified)	?	–	–	–	–
CCOC(=O)c1sc(NC(=O)Nc2ccc(F)cc2)nc1C	?	93	–	?	121
CCOc1ccc(-c2cc(C(=O)NCc3ccc(C)cc3)c3ccccc3n2)cc1	·	·	·	–	·
O=C(O)c1cccc(-c2nnn(Cc3ccccc3Cl)n2)c1	6.31µM	41.2	–	8.2µM	95.9
CCOc1ccc(C(=O)Nc2cccc(C)n2)cc1	8.9µM	25	–	?	–
CC1CCN(S(=O)(=O)c2ccc(NC(=O)C3CCCCC3C(=O)O)cc2)CC1 (stereo unspecified)	–	·	–	–	·
Cc1ccccc1-c1noc(-c2ccc(N3CCN(C)CC3)c([N+](=O)[O-])c2)n1	–	·	·	–	·
CSc1ccccc1OCc1cc(C(=O)N2CCc3c(Cl)cccc3C2)no1	?	–	–	–	–
COc1ccc(-c2ccc(SCC(=O)c3ccccc3)nn2)cc1OC	–	–	–	–	–
COc1cccc(C(=O)Nc2nnc(C(C)C)s2)c1	?	27	–	?	47
O=C1C=CC(=O)N1CCCCCCCCCCN1C(=O)C=CC1=O	?	·	–	?	·
CC(C)c1ccc(CNNC(=O)c2ccccc2)cc1	·	52	–	·	75
Cc1cc(C(=O)N/N=C/c2ccc(OC(=O)c3ccccc3Br)cc2)n[nH]1	?	–	–	–	–
Cn1nc(C(=O)Nc2cccc(S(=O)(=O)N3CCCCC3)c2)c2ccccc2c1=O	6.3µM	·	–	–	·
Nc1ccc2nn(-c3ccccc3)nc2c1	–	53	–	–	97
SMILES	Marburg entry inh	Cycloheximide cs	AMA1 RON2 block	LASV entry inh	Shiga inhibitor
COc1ccc(C(C(=O)NCc2ccccc2)n2c(-c3ccccn3)nc3ccccc32)cc1 (stereo unspecified)	·	·	–	·	·
O=C(NCc1ccco1)c1ccc(Cl)c(S(=O)(=O)N2CCOCC2)c1	–	–	–	–	–
CC(C)Oc1ccc(C(=O)Nc2ccc([N+](=O)[O-])cc2)cc1	·	37	–	·	119
c1ccc(CNc2ccccn2)cc1	·	–	–	·	–
CC(C)NCC(O)COc1cccc2[nH]ccc12 (stereo unspecified)	?	–	·	?	–
Cc1cc(NC(=O)c2sc3ccccc3c2O)no1	·	62.1	–	·	82.2
Cc1cc(NC(=O)c2ccc(F)cc2)no1	·	33.2	–	·	91.0
CCOc1ccc(N=C2NC(=O)S/C2=C\c2ccc(N(C)C)cc2)cc1	–	22	?	–	59
O=C1Nc2ccccc2C1=Nc1cccc([N+](=O)[O-])c1	·	–	–	·	27
O=C(N/N=C/c1cccnc1)c1cc(O)c(O)c(O)c1	3.2µM	–	–	?	–
O=[N+]([O-])c1cc(C(F)(F)F)ccc1N1CCN(S(=O)(=O)c2ccc3ccccc3c2)CC1	11µM	–	–	–	–

Screens (PubChem)
